Data reported in PubChem BioAssay (NCATS).
Results filed as inconclusive are left out. Active and inactive are the calls of the source. Calls follow the shape of the dose curve; as a rule, active = well fitted curve in the direction sought with a large enough effect; inconclusive = small, poorly fitted or top-dose-only effect, or another doubt; inactive = no such curve, though single readings can be large; an effect the other way counts as inactive or inconclusive.

How the values were obtained:
[1] = test system: Es-2; assay: Primary qHTS to identify gynecologic anti-cancer compounds using libraries of approved drugs and bioactive compounds (AID 1345084); conditions: Gynecologic cancer cell panel viability, ATPlite luminescence, 48 h; series mostly up to 57.5 µM; also: nearly all actives have a fitted effect of over 55% in size
How it was run: (§1)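 Measured: luminescence after ATPlite addition (15 min, RT). Exposure: 48 h, 37 C, 5% CO2.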

[2] = test system: HeLa; assay: as above; conditions: Gynecologic cancer cell panel viability, ATPlite luminescence, 48 h; series mostly up to 57.5 µM
How it was run: as §1

[3] = test system: Hek293T; assay: as above; conditions: Gynecologic cancer cell panel viability, ATPlite luminescence, 48 h, control line for the selectivity index; series mostly up to 57.5 µM
How it was run: as §1

[4] = test system: JEG-3; assay: as above; conditions: Gynecologic cancer cell panel viability, ATPlite luminescence, 48 h; series mostly up to 57.5 µM
How it was run: as §1

[5] = test system: OV90; assay: as above; conditions: Gynecologic cancer cell panel viability, ATPlite luminescence, 48 h; series mostly up to 57.5 µM
How it was run: as §1

[6] = test system: PA-1; assay: as above; conditions: Gynecologic cancer cell panel viability, ATPlite luminescence, 48 h; series mostly up to 57.5 µM
How it was run: as §1

[7] = test system: SKOV3; assay: as above; conditions: Gynecologic cancer cell panel viability, ATPlite luminescence, 48 h; series mostly up to 57.5 µM
How it was run: as §1

[8] = test system: Tov-21-G; assay: as above; conditions: Gynecologic cancer cell panel viability, ATPlite luminescence, 48 h; series mostly up to 57.5 µM
How it was run: as §1

[9] = test system: Tov112D; assay: as above; conditions: Gynecologic cancer cell panel viability, ATPlite luminescence, 48 h; series mostly up to 57.5 µM
How it was run: as §1

[10] = Drug repurposing screens with cells derived from glioblastoma tumor samples (AID 1345199); conditions: GBM patient neurospheres viability, ATP luminescence, 48 h; also: nearly all actives have a fitted effect of over 40% in size; also: potency is read from the fitted curve at half-maximal effect
How it was run: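 Primary testing used CD133+ neurospheres from four GBM patients, seven concentrations, 48 h exposure and ATP-based viability; confirmation added three slower-growing patient lines.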

[11] = at 45.9 µM (top of the series), tumour line B
[12] = at 45.9 µM (top of the series), tumour line D
[13] = at 46 µM (top of the series), tumour line A
% is scaled to controls: 0 for no effect and ±100 for the full control effect.

O=P1(NCCCl)OCCCN1CCCl (stereo not drawn)
inactive: Potency [1] | Potency [2] | Potency [3] | Potency [4] | Potency [5] | Potency [6] | Potency [7] | Potency [8] | Potency [9] | activity, negative = cell killing ([10]; at 21.2 µM (top of the series), tumour line B) -10.6% | activity, negative = cell killing ([10]; at 21.2 µM (top of the series), tumour line D) -4.8% | activity, negative = cell killing ([10]; at 21.3 µM (top of the series), tumour line A) -27.9%

C=C1CC[C@@]2(O)[C@H]3Cc4ccc(O)c5c4[C@@]2(CCN3CC2CC2)[C@H]1O5
inactive: Potency [1] | Potency [2] | Potency [3] | Potency [4] | Potency [5] | Potency [6] | Potency [7] | Potency [8] | Potency [9] | activity, negative = cell killing [10, 11] -11% | activity, negative = cell killing [10, 12] 5.06%

CCN(CC)CCOC(=O)C(O)(c1ccccc1)c1ccccc1
inactive: Potency [1] | Potency [2] | Potency [3] | Potency [4] | Potency [5] | Potency [6] | Potency [7] | Potency [8] | Potency [9] | activity, negative = cell killing [10, 11] -7.05% | activity, negative = cell killing [10, 12] -0.674% | activity, negative = cell killing [10, 13] -16.9%

CC1NCCOC1c1ccccc1 (stereo not drawn)
inactive: Potency [1] | Potency [2] | Potency [3] | Potency [4] | Potency [5] | Potency [6] | Potency [7] | Potency [8] | Potency [9] | activity, negative = cell killing [10, 11] -0.55% | activity, negative = cell killing [10, 12] 7.64% | activity, negative = cell killing [10, 13] -23.4%

CC(C)(N)Cc1ccc(Cl)cc1
inactive: Potency [1] | Potency [2] | Potency [3] | Potency [4] | Potency [5] | Potency [6] | Potency [7] | Potency [8] | Potency [9] | activity, negative = cell killing [10, 11] -10.8% | activity, negative = cell killing [10, 12] -8.85%

Clc1cccc(N2CCNCC2)c1
active: Potency ([10]; tumour line A) 35.5 µM
inactive: Potency [1] | Potency [2] | Potency [3] | Potency [4] | Potency [5] | Potency [6] | Potency [7] | Potency [8] | Potency [9] | activity, negative = cell killing [10, 11] -20%

CCCN1CCC[C@@H]2Cc3[nH]ncc3C[C@H]21
inactive: Potency [1] | Potency [2] | Potency [3] | Potency [4] | Potency [5] | Potency [6] | Potency [7] | Potency [8] | Potency [9] | activity, negative = cell killing [10, 11] -3.57% | activity, negative = cell killing [10, 12] -3.31%

CCN(CC)C(=O)N[C@@H]1C=C2c3cccc4[nH]cc(c34)C[C@@H]2N(C)C1
inactive: Potency [1] | Potency [2] | Potency [3] | Potency [4] | Potency [5] | Potency [6] | Potency [7] | Potency [8] | Potency [9] | activity, negative = cell killing [10, 11] -7.53% | activity, negative = cell killing [10, 12] -22.7%

CN1CCN(C(=O)O[C@H]2c3nccnc3C(=O)N2c2ccc(Cl)cn2)CC1
inactive: Potency [1] | Potency [2] | Potency [3] | Potency [4] | Potency [5] | Potency [6] | Potency [7] | Potency [8] | Potency [9] | activity, negative = cell killing [10, 11] -4.94% | activity, negative = cell killing [10, 12] -12.7% | activity, negative = cell killing [10, 13] -22.2%
